Laboratory results as given in PubChem BioAssay (Tox21).
Results filed as inconclusive are left out. Active and inactive are the calls of the source. The call rests on the fitted dose curve.

Assay: qHTS assay to identify small molecule agonists of the endoplasmic reticulum stress response signaling pathway - cell viability counter screen (AID 1159517); further: nearly all actives have a fitted effect of over 50% in size
Conditions: ESRE-bla HeLa viability, CellTiter-Glo luminescence, 5 h; series mostly up to 61 µM
Text: U.S. Tox21 Program National Center for Advancing Translational Sciences [NCATS] NIH Chemical Genomics Center [NCGC] U.S. Environmental Protection Agency [EPA] National Institutes of Environmental Health Sciences [NIEHS] National Toxicology Program [NTP] U.S. Food and Drug Administration [FDA] Tox21 Assay Overview: Endoplasmic Reticulum (ER) plays an important role in cellular signaling, protein folding/maturation, stress response, lipid biosynthesis, calcium storage and release etc. Under stress conditions, proteins in ER misfold or unfold, and leading to the expression of ER stress responsive genes. ER stress has been associated with a variety of pathophysiological conditions such as cancer, inflammation, neurodegenerative diseases, diabetes, ischemic heart disease etc. To identify the compounds that induce ER stress response, an ER stress reporter cell line, CellSensor ESRE-bla HeLa (Life Technologies, Carlsbad, CA) containing a beta-lactamase reporter gene under control of the Endoplasmic reticulum Stress Response Element (ESRE) was used to screen Tox21 10K compound library. The cytotoxicity of the Tox21 compound library against the ESRE-bla HeLa cell line was tested in parallel by measuring cell viability using the CellTiter-Glo assay in the same wells.
Tox21 Assay Protocol Summary: ESRE-bla HeLa cells were dispensed at 1,500 cells/6 uL of assay medium per well into black wall/clear-bottom 1536-well plates using a Multidrop Combi (ThermoFisher Scientific, Waltham, MA) dispenser. After the assay plates were incubated at 37 C and 5% CO2 for an overnight, 23 nL of compounds dissolved in DMSO, positive controls or DMSO only was transferred to the assay plate by a Pintool station (Kalypsys, San Diego, CA). The assay plates were incubated at 37 C and 5% CO2 for 5 hr. One uL of LiveBLAzer B/G FRET substrate (Life Technologies) was added using a FRD (Flying Reagent Dispenser, Aurora Discovery, San Diego, CA) and the plates were incubated at room temperature for 2 hr. Fluorescence intensity (405 nm excitation, 460 nm and 530 nm emissions) was measured using an Envision plate reader (PerkinElmer, Shelton, CT). For cytotoxicity, 4 ul/well of CellTiter-Glo reagent was added into the assay plates using an FRD. After 30 min incubation at room temperature, the luminescence intensity was measured using a ViewLux plate reader (PerkinElmer).
For CC1=NN(c2ccc(C(=O)O)cc2)C(=O)C1, the outcome was “inactive”. With CCOC(=O)N1CCC(n2c(=O)[nH]c3cc(Cl)ccc32)CC1 the outcome was “inactive”. In the case of CCCCN(CCCC)CCCOC(=O)c1ccc(N)cc1, the outcome is reported as “inactive”. In the case of CCCCC(=O)O[C@]1(C(=O)CO)CC[C@H]2[C@@H]3CCC4=CC(=O)CC[C@]4(C)[C@H]3[C@@H](O)C[C@@]21C, the outcome is reported as “inactive”. For Nc1c(I)cc(I)c(C(=O)N(CCC(=O)O)c2ccccc2)c1I, the outcome was “inactive”. With O=C(CCCCCCCCC#CI)Oc1ccccc1 the outcome was “inactive”. With CO/N=C1\CN(c2nc3c(cc2F)c(=O)c(C(=O)O)cn3C2CC2)CC1CN (stereo not given) the outcome was “inactive”. In the case of CC(=O)OCC(=O)[C@@]12OC(C)(C)O[C@@H]1C[C@H]1[C@@H]3C[C@H](F)C4=CC(=O)C=C[C@]4(C)[C@@]3(F)[C@@H](O)C[C@@]12C, the outcome is reported as “inactive”. For Brc1cc(-c2ccc(Br)c(Br)c2Br)cc(Br)c1Br, the outcome was “inactive”. For O=C(Nc1ccc([N+](=O)[O-])cc1)Nc1ccc([N+](=O)[O-])cc1, the outcome was “inactive”. For Nc1ccc(Cl)cc1[N+](=O)[O-], the outcome was “inactive”. In the case of CCNC(=O)N1CCN(CCCC(c2ccc(F)cc2)c2ccc(F)cc2)CC1, the outcome is reported as “inactive”. In the case of CC(C)CCCC(=O)O, the outcome is reported as “inactive”. For NC(=O)Cn1c(=O)cc(CCN2CCN(c3nccc4sccc34)CC2)c2ccc(F)cc21, the outcome was “inactive”. In the case of O=C1OCCN1/N=C/c1ccc([N+](=O)[O-])o1, the outcome is reported as “inactive”. For COc1cc2c(N3CCN(C(=O)Nc4ccc(OC(C)C)cc4)CC3)ncnc2cc1OCCCN1CCCCC1, the outcome was “inactive”. In the case of C1COCO1, the outcome is reported as “inactive”. For Cc1cc(O)c2c(O)c3c(O)cccc3cc2c1, the outcome was “inactive”. With CCCCCCCCCCCC(=O)[O][Sn]([CH2]CCC)([CH2]CCC)[O]C(=O)CCCCCCCCCCC the outcome was “inactive”. In the case of N#C/C(=C1\SCC(c2ccccc2Cl)S1)n1ccnc1 (stereo not given), the outcome is reported as “inactive”. In the case of C=CC(C)(C)CC(=O)OC, the outcome is reported as “inactive”. For C[C@]12CCC(=O)C=C1C=C[C@@H]1[C@@H]2CC[C@@]2(C)[C@H]1CC[C@@]21CCC(=O)O1, the outcome was “inactive”. In the case of C=CCNc1nc(NCC=C)nc(N2CCN(C(c3ccc(F)cc3)c3ccc(F)cc3)CC2)n1, the outcome is reported as “inactive”. With C[N+](C)(C)CCOC(N)=O the outcome was “inactive”. With COC(=O)c1cc(Cl)ccc1NS(=O)(=O)C(F)(F)F the outcome was “inactive”. For CC[C@H](NC(=O)c1cc(F)ccc1NS(=O)(=O)c1cccc2cccnc12)c1ccccc1, the outcome was “inactive”. For C(=C\c1ccccc1)/CN1CCN(C(c2ccccc2)c2ccccc2)CC1, the outcome was “inactive”. In the case of CC(CCc1ccc2c(c1)OCO2)NN (stereo not given), the outcome is reported as “inactive”. In the case of C=CC(=O)NCOCC(C)C, the outcome is reported as “inactive”. With CC(CCO)CCc1ccccc1 (stereo not given) the outcome was “inactive”. With CCCCCCCCCCCC[N+](C)(C)CCCS(=O)(=O)[O-] the outcome was “inactive”. In the case of CC(C)C(=O)O, the outcome is reported as “inactive”. With CC(=O)Nc1ccccc1C the outcome was “inactive”. For CCC(C)(C)C1CCC(O)CC1 (stereo not given), the outcome was “inactive”. For CC1C2CC(CC2C2CCCC(O)C2)C1(C)C (stereo not given), the outcome was “inactive”. With OC(CCCN1CCCCC1)(c1ccccc1)c1ccccc1 the outcome was “inactive”. For CCCc1c(OCCCOc2ccc(OCC(=O)O)cc2)ccc(C(C)=O)c1O, the outcome was “inactive”. For CCn1nc(C)c2c1C(=O)NCC(c1ccc(O)cc1)=N2, the outcome was “inactive”. With O=C(CCCCCCC(=O)Nc1ccccc1)NO the outcome was “inactive”. In the case of Cc1cc2nc3ccc(=[N+](C)C)cc-3sc2cc1N, the outcome is reported as “inactive”.
